Results with a measured potency or affinity are listed apart.
target: Caspase-9 (Homo sapiens) (UniProt P55211); test: inhibitors of purified CASP9 protease – biochemical, fluorescence, plate reader, cherry-picked samples, selectivity assay for caspase-6 inhibitor project, dose response (AID 743293); conditions: purified caspase-9, Z-LEHD-R110 cleavage fluorescence; series mostly up to 35 µM; activity change, negative = inhibition: at the top concentration
Sequence (P55211 whole entry, looked up): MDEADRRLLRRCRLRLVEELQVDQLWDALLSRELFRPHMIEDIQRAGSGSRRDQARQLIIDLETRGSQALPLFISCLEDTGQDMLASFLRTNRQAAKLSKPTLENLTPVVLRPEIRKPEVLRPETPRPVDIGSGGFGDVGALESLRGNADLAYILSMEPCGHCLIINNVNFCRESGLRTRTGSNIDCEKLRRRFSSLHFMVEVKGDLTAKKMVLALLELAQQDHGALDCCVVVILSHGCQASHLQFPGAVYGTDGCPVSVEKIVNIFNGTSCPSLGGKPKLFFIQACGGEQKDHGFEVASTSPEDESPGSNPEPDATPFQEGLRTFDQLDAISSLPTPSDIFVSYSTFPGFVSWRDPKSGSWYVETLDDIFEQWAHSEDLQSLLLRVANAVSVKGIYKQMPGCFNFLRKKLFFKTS

Activity change, negative = inhibition, inactive:
COc1ccc(C(=O)OCC(=O)Nc2ncc([N+](=O)[O-])s2)cc1OC -3.4%
O=C(O)Cc1ccc(-n2cccc2)cc1 -10.5%
CCCCNC(=O)c1nc(C2CCNCC2)oc1-c1cccc(C(F)(F)F)c1 6.78%
COc1cc(C)c2c(c1C=O)Oc1c(c(C)c(O)c3c1C(O)OC3=O)OC2=O (configuration not stated) -7.48%
Cc1cc(C=O)c(C)n1-c1cc(C(=O)O)cc(C(=O)O)c1 0.218%
Cc1ccc(C)c(NC(=O)CN(C)C(=O)c2cccc(-n3cccc3)c2)c1 9.65%
O=c1c(O)cccc2cc(O)c(O)c(O)c12 -7.42%
Oc1cc2c(cc1O)[C@H]1c3ccc(O)c(O)c3OC[C@@]1(O)C2 -2.83%
Nc1ccc(Nc2ccccc2)c(S(=O)(=O)O)c1 -3.09%
CCOC(=O)[C@H](Cc1c[nH]c2ccccc12)NC(=O)CN=[N+]=[N-] 14.2%
C/C(CC(=O)N1CCCC1)=N\NC(=O)c1cc2ccccc2cc1O 2.71%
CCCN(C(=O)c1cccc(-n2cccc2)c1)c1c(N)n(Cc2ccccc2)c(=O)[nH]c1=O 12.4%
